# Laboratory results from PubChem BioAssay.
# Activity calls are given as the source filed them.
# Experiments:
# [1] = optical density shifts of acrAB sulA E. coli – strain DRC41, OD650, 48 h, E. coli filamentation inducer project, primary screen (AID 1152); settings: higher = more signal, called active from +8 up or from −8 down;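 note: E. coli MC1000 strain DRC41 lacking acrAB efflux pump and sulA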
# [2] = probe aLefty1 binding on compound microarray – biochemical, small-molecule microarray, 635/667 nm fluorescence, primary screen (AID 1153); settings: higher = more signal;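 note: score merges spot fluorescence with signal-to-noise ratio from the scanned slide images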
# [3] = plasmodial surface anion channel blockers, osmotic lysis – cell-based, P. falciparum Indochina, OD700, 1 h, primary screen (AID 1154); settings: P. falciparum Indochina infected RBC osmotic lysis, higher = more signal, called active from +8 up or from −8 down
# [4] = plasmodial surface anion channel blockers, osmotic lysis – cell-based, P. falciparum Indochina, OD700, 2 h, primary screen (AID 1155);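 note: lysis reports solute entry through the parasite surface anion channel PSAC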; settings: P. falciparum Indochina infected erythrocytes, higher = more signal, called active from +8 up or from −8 down
# [5] = changes in parasitized red cell lysis, either direction – P. falciparum Indochina, OD700, 3 h, PSAC antagonist project, primary screen (AID 1156); settings: P. falciparum-infected erythrocytes, osmotic lysis, higher = more signal, called active from +8 up or from −8 down
# [6] = plasmodial surface anion channel blockers, osmotic lysis – cell-based, P. falciparum Indochina, OD700, 18 h, primary screen (AID 1157); settings: P. falciparum Indochina infected erythrocytes, osmotic lysis OD700, 18 h; higher = more signal, called active from +8 up or from −8 down
# [7] = S6 kinase pathway phospho-S6 level changes – cell-based, A549, cytoblot, luminescence, serum-stimulated, primary screen (AID 1158); settings: 5 h, higher = more signal;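 note: serum-stimulated A549 lung adenocarcinoma cells; signal is phosphorylated S6 detected by cytoblot immunostaining with HRP secondary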
# [8] = molecular target: NADPH oxidase 2 (Homo sapiens) (UniProt P04839); assay: compounds shifting NOX2 Amplex Red fluorescence – cell-based, HEK293-NOX2, PMA-stimulated, NOX inhibitor project, primary screen (AID 1159); settings: 45 min, higher = more signal, called active from +8 up or from −8 down; note: test concentration not given here
# Chain of NADPH oxidase 2 (Homo sapiens) (P04839 whole entry, looked up): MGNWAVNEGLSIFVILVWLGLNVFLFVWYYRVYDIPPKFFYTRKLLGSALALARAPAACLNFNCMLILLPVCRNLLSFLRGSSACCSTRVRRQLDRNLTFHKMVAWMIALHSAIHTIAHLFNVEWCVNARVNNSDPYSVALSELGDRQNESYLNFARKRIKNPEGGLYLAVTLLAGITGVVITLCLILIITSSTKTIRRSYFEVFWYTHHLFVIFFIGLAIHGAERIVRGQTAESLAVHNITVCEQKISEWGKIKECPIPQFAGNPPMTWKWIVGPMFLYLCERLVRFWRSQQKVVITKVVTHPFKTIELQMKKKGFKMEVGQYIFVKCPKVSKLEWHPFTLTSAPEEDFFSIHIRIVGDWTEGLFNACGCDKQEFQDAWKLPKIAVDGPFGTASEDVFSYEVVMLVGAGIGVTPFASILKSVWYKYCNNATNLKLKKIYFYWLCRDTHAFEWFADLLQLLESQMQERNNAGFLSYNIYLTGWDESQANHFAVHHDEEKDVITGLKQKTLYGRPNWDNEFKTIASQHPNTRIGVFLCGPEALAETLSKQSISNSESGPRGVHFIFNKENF
# [9] = molecular target: NADPH oxidase 4 (Homo sapiens) (UniProt Q9NPH5); assay: compounds shifting NOX4 Amplex Red fluorescence – cell-based, HEK293-NOX4, tetracycline-induced, NOX inhibitor project, primary screen (AID 1160); settings: HEK293-NOX4, Amplex Red H2O2 fluorescence, 45 min; higher = more signal, called active from +8 up or from −8 down
# Chain of NADPH oxidase 4 (Homo sapiens) (Q9NPH5 whole entry, looked up): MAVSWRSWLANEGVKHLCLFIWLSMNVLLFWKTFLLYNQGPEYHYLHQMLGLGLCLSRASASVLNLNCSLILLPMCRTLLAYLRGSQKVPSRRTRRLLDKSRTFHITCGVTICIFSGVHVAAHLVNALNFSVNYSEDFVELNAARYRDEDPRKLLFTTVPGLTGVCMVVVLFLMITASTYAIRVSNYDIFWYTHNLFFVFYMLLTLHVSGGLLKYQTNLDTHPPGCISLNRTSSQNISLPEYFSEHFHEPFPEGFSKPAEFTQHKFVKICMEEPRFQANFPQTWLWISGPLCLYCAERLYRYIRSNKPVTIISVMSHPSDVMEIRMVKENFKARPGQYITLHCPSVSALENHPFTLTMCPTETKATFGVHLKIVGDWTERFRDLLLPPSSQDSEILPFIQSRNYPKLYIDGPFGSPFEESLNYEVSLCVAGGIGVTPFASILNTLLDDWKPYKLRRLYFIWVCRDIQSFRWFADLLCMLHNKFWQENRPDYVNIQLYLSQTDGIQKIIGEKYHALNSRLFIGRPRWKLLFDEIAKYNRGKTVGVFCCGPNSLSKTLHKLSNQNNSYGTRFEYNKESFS
# [10] = molecular target: NADPH oxidase 5 (Homo sapiens) (UniProt Q96PH1); assay: compounds shifting NOX5 Amplex Red fluorescence – cell-based, HEK293-NOX5, NOX inhibitor project, primary screen (AID 1161); settings: HEK293-NOX5, ionomycin, 45 min, higher = more signal
# Chain of NADPH oxidase 5 (Homo sapiens) (Q96PH1 whole entry, looked up): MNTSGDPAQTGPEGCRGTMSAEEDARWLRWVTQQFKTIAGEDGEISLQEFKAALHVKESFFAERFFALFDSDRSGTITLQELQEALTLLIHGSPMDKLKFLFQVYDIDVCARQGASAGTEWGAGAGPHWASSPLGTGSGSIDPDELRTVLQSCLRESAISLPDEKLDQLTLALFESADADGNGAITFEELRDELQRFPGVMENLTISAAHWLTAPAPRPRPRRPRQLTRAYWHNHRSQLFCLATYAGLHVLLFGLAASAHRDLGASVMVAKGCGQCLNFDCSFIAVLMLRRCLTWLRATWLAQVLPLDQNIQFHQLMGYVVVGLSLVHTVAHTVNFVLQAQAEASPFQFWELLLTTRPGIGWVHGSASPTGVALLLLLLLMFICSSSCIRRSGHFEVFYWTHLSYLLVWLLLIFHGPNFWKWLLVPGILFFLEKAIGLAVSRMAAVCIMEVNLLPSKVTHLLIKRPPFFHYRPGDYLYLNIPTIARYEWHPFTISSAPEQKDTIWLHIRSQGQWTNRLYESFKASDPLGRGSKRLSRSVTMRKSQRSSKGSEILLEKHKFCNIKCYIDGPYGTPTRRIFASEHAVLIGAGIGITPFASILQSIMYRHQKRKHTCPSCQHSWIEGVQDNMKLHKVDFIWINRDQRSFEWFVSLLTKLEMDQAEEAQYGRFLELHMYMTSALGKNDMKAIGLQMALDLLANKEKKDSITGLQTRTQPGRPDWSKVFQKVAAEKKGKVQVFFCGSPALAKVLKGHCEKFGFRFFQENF
SMILES,z-score [1],composite z-score [2],z-score [3],z-score [4],z-score [5],z-score [6],z-score [7],z-score [8],z-score [9],z-score [10]
C=CC[C@]1(C(=O)O)N=C(c2ccc(OCCCO)cc2)O[C@H]1c1ccccc1CN=[N+]=[N-],0.0533 (inactive),0.0425,13.7 (active),1.93 (inactive),-0.055 (inactive),0.665 (inactive),-0.0651,0.324 (inactive),1.03 (inactive),1.58
O=C1O[C@H](c2ccccc2)[C@H](c2ccccc2)N2[C@H]1[C@@H](C(=O)NC[C@H](O)c1ccccc1)[C@]1(C(=O)Nc3ccc(C#CC4=CCCCC4)cc31)[C@H]2c1ccc(O)cc1,1.8 (inactive),-0.0418,1.35 (inactive),0.393 (inactive),-0.693 (inactive),-0.521 (inactive),1.98,2.08 (inactive),0.754 (inactive),-0.0561
C=CCN1C(=O)[C@@]2(O[C@@H](CCO)[C@H]([Si](C)(C)c3ccc(OC)cc3)[C@H]2C)c2cc(NC(C)=O)ccc21,-0.149 (inactive),0.0429,23.7 (active),8.14 (active),0.502 (inactive),1.26 (inactive),0.0792,-1.07 (inactive),-0.0526 (inactive),-0.391
O=C(NCC(F)(F)F)[C@@H]1c2ccccc2C(=O)N(Cc2ccccc2)[C@H]1c1ccc(CO)cc1,0.467 (inactive),-0.147,0.878 (inactive),-0.453 (inactive),0.239 (inactive),-0.406 (inactive),-0.325,-0.489 (inactive),0.597 (inactive),-0.601
CC1CC/C=C\[C@H]2OC34C=CCN(CCN5CCOCC5)C(=O)[C@H]3N(CCCCCO)C(=O)[C@@H]4C2C(=O)O1 (stereo not given in full),-0.346 (inactive),-0.409,0.851 (inactive),0.618 (inactive),0.007 (inactive),0.257 (inactive),0.165,0.545 (inactive),-0.277 (inactive),1.03
C=CCC(OC(C)=O)[C@@H]1[C@@H](N(Cc2ccc(-c3ccccc3)cc2)C(=O)c2ccc(C)cc2)c2cc(OCCCO)ccc2N1C(=O)c1ccc2ccccc2n1 (stereo not given in full),2.95 (inactive),0.175,0.225 (inactive),-0.883 (inactive),-1.19 (inactive),-1.06 (inactive),1.56,-0.0121 (inactive),0.729 (inactive),1.92
COCCOC(=O)N1C(=O)[C@@]2(c3cc(C#CC4(O)CCCCCC4)ccc31)[C@H](c1ccc(O)cc1)N1[C@H](c3ccccc3)[C@H](c3ccccc3)OC(=O)[C@H]1[C@@H]2C(=O)N1CCc2cc(OC)c(OC)cc2C1,1.23 (inactive),-0.0099,-0.0535 (inactive),0.49 (inactive),0.44 (inactive),0.286 (inactive),0.0108,-0.0758 (inactive),0.139 (inactive),0.979
COCCOC(=O)N1C(=O)[C@@]2(c3cc(C#Cc4ccc(OC)cc4)ccc31)[C@H](C(N)=O)[C@H]1C(=O)O[C@H](c3ccccc3)[C@H](c3ccccc3)N1[C@@H]2c1ccc(O)cc1,1.52 (inactive),0.649,0.429 (inactive),-0.359 (inactive),-0.939 (inactive),-1.13 (inactive),2.93,-0.0615 (inactive),0.893 (inactive),0.128
NC(=O)NCC#Cc1ccc2c(c1)[C@]1(C(=O)N2)[C@H](c2ccc(O)cc2)N2[C@H](c3ccccc3)[C@H](c3ccccc3)OC(=O)[C@H]2[C@@H]1C(=O)N1CCN(c2ncccn2)CC1,0.642 (inactive),0.266,1.36 (inactive),0.747 (inactive),0.458 (inactive),0.565 (inactive),-0.0168,1.06 (inactive),0.478 (inactive),1.68
C=C[C@H](OC)[C@@H](OC(=O)Nc1ccc(SC)cc1)c1ccc(OCCO)cc1,-0.356 (inactive),-0.101,26 (active),15.7 (active),2.51 (inactive),1.82 (inactive),0.306,0.228 (inactive),0.103 (inactive),0.99
COCCn1c(C(=O)N2CCCC2)cc2c1C[C@H]1CN(C(=O)c3ccccc3)[C@@](Cc3ccc(OC)cc3)(C(=O)OC)[C@@H]21,0.223 (inactive),1.15,2.9 (inactive),-0.51 (inactive),-0.778 (inactive),-1.96 (inactive),2.69,0.121 (inactive),0.435 (inactive),-4.54
C=CC[C@]1(C(=O)NCCN2CCOCC2)N=C(c2ccc(OCCCO)cc2)O[C@H]1c1ccccc1N=[N+]=[N-],1.39 (inactive),0.14,30.7 (active),28.6 (active),2.5 (inactive),5.98 (inactive),-0.106,-0.798 (inactive),1.5 (inactive),0.108
